Screening results from PubChem.
IDE exosite FP = displaces the probe from the exo-site of human IDE; P14735; purified IDE, FL-6b probe fluorescence polarization; stronger effect = lower value; z-score at 20 µM; hit rate 6.3% among 17,000; AID 1259349;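 active means z-score of -3 or lower, meaning strong loss of probe binding signal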;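 further: His-tagged human IDE residues 42-1019 made in E. coli with 30 nM FL-6b probe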
Target sequence (P14735 42-1019 limits assumed): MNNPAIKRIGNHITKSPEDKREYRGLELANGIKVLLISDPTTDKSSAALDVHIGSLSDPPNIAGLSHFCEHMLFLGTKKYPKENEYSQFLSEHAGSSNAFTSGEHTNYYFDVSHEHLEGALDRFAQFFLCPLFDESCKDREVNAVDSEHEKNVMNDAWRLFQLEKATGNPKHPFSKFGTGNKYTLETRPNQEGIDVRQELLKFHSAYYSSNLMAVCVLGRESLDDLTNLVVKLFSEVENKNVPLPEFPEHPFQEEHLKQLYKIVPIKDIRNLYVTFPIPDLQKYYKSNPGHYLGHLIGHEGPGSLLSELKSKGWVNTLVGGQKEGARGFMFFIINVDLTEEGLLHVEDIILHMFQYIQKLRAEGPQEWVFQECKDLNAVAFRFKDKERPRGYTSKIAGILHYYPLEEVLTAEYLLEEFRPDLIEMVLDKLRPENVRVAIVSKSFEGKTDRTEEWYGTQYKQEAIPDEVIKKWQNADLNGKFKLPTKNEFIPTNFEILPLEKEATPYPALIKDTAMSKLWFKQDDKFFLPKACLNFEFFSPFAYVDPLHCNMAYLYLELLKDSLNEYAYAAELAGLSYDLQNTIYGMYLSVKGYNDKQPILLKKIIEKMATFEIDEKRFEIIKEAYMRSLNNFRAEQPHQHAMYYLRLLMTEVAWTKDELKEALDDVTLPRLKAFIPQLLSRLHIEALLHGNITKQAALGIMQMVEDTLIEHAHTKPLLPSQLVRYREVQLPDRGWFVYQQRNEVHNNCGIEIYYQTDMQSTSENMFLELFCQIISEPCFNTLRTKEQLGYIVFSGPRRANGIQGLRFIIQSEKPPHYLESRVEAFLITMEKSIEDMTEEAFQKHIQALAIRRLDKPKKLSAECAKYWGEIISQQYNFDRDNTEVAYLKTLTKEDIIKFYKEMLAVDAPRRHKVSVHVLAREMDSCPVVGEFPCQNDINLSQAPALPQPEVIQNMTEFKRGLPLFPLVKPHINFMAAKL
Of the large screens only hits and unclear results are named; the others gave an inactive call. Shown is part of a subset that was picked to be rich in hits.

Cc1ccccc1-c1ccc([C@@H]2[C@@H](CO)N3C(=O)CN(C(=O)Nc4ccccc4)C[C@H]23)cc1	IDE exosite FP -6.1
COc1cccc(CNC(=O)C[C@@H]2CC[C@H]3[C@@H](COc4ccc(NS(=O)(=O)c5ccccc5F)cc4C(=O)N3C)O2)c1	none
CN1C(=O)c2cc(NS(C)(=O)=O)ccc2OC[C@@H]2O[C@H](CC(=O)NCc3ccccc3)CC[C@H]21	none
COc1ccc2c3c([nH]c2c1)[C@@H](CO)N(CC1CC1)CC31CCN(C(=O)Nc2cccc(F)c2)CC1	none
COc1ccc(-c2ccc([C@H]3[C@@H](C#N)N(C(=O)c4cccc(F)c4)[C@H]3CO)cc2)cc1	none
CS(=O)(=O)N1CC(=O)N2[C@@H](CO)[C@H](c3ccc(C#CC4CCCC4)cc3)[C@@H]2C1	none
COc1ccccc1-c1ccc([C@H]2[C@H](CO)N[C@@H]2C#N)cc1	IDE exosite FP -4.23
COc1ccccc1NC(=O)N1[C@H](C#N)[C@@H](c2ccccc2)[C@@H]1CO	none
N#C[C@H]1[C@H](c2ccccc2C2=CCCC2)[C@@H](CO)N1C(=O)C1CC1	none
O=C(Nc1ccc(F)cc1)N1CC(=O)N2[C@H](CO)[C@H](c3ccc(-c4ccccc4)cc3)[C@H]2C1	IDE exosite FP -5.5
COc1ccc(-c2ccc([C@H]3[C@H](CO)N4C(=O)CN(C(=O)C5CCCC5)C[C@@H]34)cc2)cc1	none
CO[C@@H]1CN(C)C(=O)c2cccc(C#N)c2OCC[C@@H]2CC[C@@H](OC)[C@@H](CN(C)C(=O)[C@H]1C)O2	none
COCC(=O)Nc1ccc2c(c1)[C@@H]1C[C@@H](CC(=O)N[C@H](C)c3ccccc3)O[C@H](CO)[C@@H]1O2	none
C[C@H]1CN([C@@H](C)CO)C(=O)c2cc(-c3ccncc3)cnc2O[C@@H]1CN(C)C(=O)CN1CCOCC1	none
COc1ccccc1C#Cc1ccc([C@H]2[C@H](C#N)N(C(=O)C3CCC3)[C@H]2CO)cc1	IDE exosite FP -8.1
CN(C)C(=O)c1cccc(-c2ccc([C@H]3[C@@H](CO)N4C(=O)CN(C(=O)C5CCC5)C[C@@H]34)cc2)c1	none
N#C[C@@H]1[C@H](c2ccc(C#Cc3ccc(F)cc3)cc2)[C@@H](CO)N1C(=O)C1CCCC1	none
CCCN1C[C@H](C)[C@H](OC)CN(C)C(=O)c2cc(NC(=O)C3CCC3)ccc2OC[C@H]1C	none
COc1ccccc1NC(=O)N1CCCCN2[C@@H](CO)[C@@H](c3ccc(-c4cccc(C)c4)cc3)[C@@H]2C1	none
Cc1ccccc1-c1ccc([C@H]2[C@H]3CN(C(=O)NC4CCCC4)CCCCN3[C@H]2CO)cc1	IDE exosite FP -5.7
O=C(O)C[C@@H]1C=C[C@H](NC(=O)Nc2cc(F)ccc2F)[C@H](CO)O1	none
COc1ccc2c3c(n(C)c2c1)[C@H](CO)N(Cc1ccccc1OC)CC31CN(C)C1	none
COc1ccccc1-c1ccc([C@@H]2[C@@H](C#N)N(C(=O)C3CCOCC3)[C@H]2CO)cc1	IDE exosite FP -9.8
CCC(=O)N1CC(=O)N2[C@H](C1)[C@H](c1ccc(C#Cc3cccc(F)c3)cc1)[C@@H]2CO	IDE exosite FP -8.1
COc1ccc(-c2ccc(C3[C@H]4CNC[C@@H]3N4C(=O)NC3CCCC3)cc2)cc1 (stereo partly specified)	none
O=C(O)C[C@@H]1CC[C@H]2[C@@H](COC[C@H](O)CN2S(=O)(=O)c2ccc(Oc3ccccc3)cc2)O1	none
COCC(=O)N1CCCCN2[C@H](CO)[C@@H](c3ccc(-c4cccc(C)c4)cc3)[C@@H]2C1	IDE exosite FP -5.3
Cc1cccc(-c2ccc([C@H]3[C@@H](CO)N4CCCCN(C(=O)c5ccc6c(c5)OCO6)C[C@H]34)cc2)c1	IDE exosite FP -8.11
N#C[C@H]1[C@@H](c2ccccc2-c2ccccc2)[C@@H](CO)N1C(=O)NC1CCCC1	none
COCC(=O)N1CC2(C1)CN(C(=O)Nc1ccccc1F)[C@@H](CO)c1[nH]c3cc(OC)ccc3c12	none
CCC(=O)N1[C@H](CO)[C@H](c2ccc(-c3cccc(OC)c3)cc2)[C@@H]1CNC(C)=O	none
COc1ccc(-c2ccc([C@@H]3[C@H]4CN(C(=O)NC(C)C)CC(=O)N4[C@H]3CO)cc2)cc1	none
COCC(=O)Nc1ccc2c(c1)[C@H]1C[C@@H](CC(=O)N[C@@H](C)c3ccccc3)O[C@@H](CO)[C@H]1O2	none
COc1cccc(CNC(=O)C[C@H]2CC[C@@H]3[C@@H](COc4ccc(NC(=O)c5cccs5)cc4C(=O)N3C)O2)c1	none
O=C(CN1CCOCC1)N1CCCCN2[C@H](C1)[C@H](c1ccc(-c3ccccc3)cc1)[C@@H]2CO	none
O=C(CN1CCOCC1)N1CCCCN2[C@@H](CO)[C@H](c3ccc(-c4ccccc4F)cc3)[C@@H]2C1	none
COc1ccc(-c2ccc([C@H]3[C@H]4CN(C(=O)c5ccccn5)CC(=O)N4[C@H]3CO)cc2)cc1	none
C[C@H]1CN([C@@H](C)CO)C(=O)c2cc(/C=C/c3ccccc3)cnc2O[C@H]1CN(C)S(=O)(=O)c1ccccc1F	none
COc1ccc2c3c([nH]c2c1)[C@@H](CO)N(CC1CC1)CC31CN(C(=O)NC2CCCC2)C1	none
C[C@@H]1CN([C@@H](C)CO)C(=O)c2cc(/C=C/c3ccccc3)cnc2O[C@H]1CN(C)S(=O)(=O)c1ccccc1F	IDE exosite FP -3.4
CCCNC(=O)N1CC(=O)N2[C@H](CO)[C@@H](c3ccc(-c4cccc(C)c4)cc3)[C@@H]2C1	IDE exosite FP -22
COc1ccc2c3c([nH]c2c1)[C@@H](CO)N(Cc1ccccc1Cl)CC31CN(C(=O)C2CC2)C1	none
N#C[C@@H]1N[C@@H](CO)[C@@H]1c1ccc(-c2ccccc2F)cc1	none
N#C[C@@H]1[C@@H](c2ccc(C#Cc3ccccc3F)cc2)[C@H](CO)N1C(=O)C1CCC1	none
